Source: PubChem BioAssay (NCATS)
Where “and” joins values, the source holds several entries; their conditions need not be identical. Equal entries are not always repeated. Records with an inconclusive call do not appear. Entries that show only a call come without a potency. Calls of active or inactive are those of the source. Unless noted, calls come from the whole dose curve; as a rule, active = well fitted curve in the direction sought with a large enough effect; inconclusive = small, poorly fitted or top-dose-only effect, or another doubt; inactive = no such curve, though single readings can be large; an effect the other way counts as inactive or inconclusive.

How the values were obtained:
[1] = Primary qHTS for small molecule stabilizers of the endoplasmic reticulum resident proteome: Secreted ER Calcium Modulated Protein (SERCaMP) assay (AID 1508630)
How it was run: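 GLuc-SERCaMP-expressing SH-SY5Y cells, pretreated 16 h with compound, are challenged with thapsigargin to empty ER calcium stores; after 4 h, coelenterazine is added directly to the medium and luminescence is imaged.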

[2] = A High-Content qHTS Against Drug Library for the Identification of Small Molecules that Inhibit DYT1 Early Onset Primary Dystonia-Associated Cell Pathology (AID 1645839; calls by dose curve; note: potency is the fitted concentration of half-maximal effect)
How it was run: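 In this high-content image screen, delE TorsinA mislocalization in inducible Flp-In 293 cells is scored as %pathology, with cell count serving as the counterscreen. Compound exposure lasts 48 h under tetracycline induction in reduced-serum medium.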

[3] = target: Cytochrome P450 2C9 (Homo sapiens) (UniProt P11712); assay: Cytochrome P450 family 2 subfamily C member 9 (CYP2C9) small molecule antagonists: luciferase biochemical (cell-free) qHTS assay (AID 1645842; active = well fitted curve in the direction sought with a large enough effect in the repeat runs; an effect the other way counts as inactive or inconclusive; note: nearly all actives have a fitted effect of over 55% in size; note: potency is the fitted concentration of half-maximal effect)
Cytochrome P450 2C9 (Homo sapiens), sequence (P11712 whole entry, looked up): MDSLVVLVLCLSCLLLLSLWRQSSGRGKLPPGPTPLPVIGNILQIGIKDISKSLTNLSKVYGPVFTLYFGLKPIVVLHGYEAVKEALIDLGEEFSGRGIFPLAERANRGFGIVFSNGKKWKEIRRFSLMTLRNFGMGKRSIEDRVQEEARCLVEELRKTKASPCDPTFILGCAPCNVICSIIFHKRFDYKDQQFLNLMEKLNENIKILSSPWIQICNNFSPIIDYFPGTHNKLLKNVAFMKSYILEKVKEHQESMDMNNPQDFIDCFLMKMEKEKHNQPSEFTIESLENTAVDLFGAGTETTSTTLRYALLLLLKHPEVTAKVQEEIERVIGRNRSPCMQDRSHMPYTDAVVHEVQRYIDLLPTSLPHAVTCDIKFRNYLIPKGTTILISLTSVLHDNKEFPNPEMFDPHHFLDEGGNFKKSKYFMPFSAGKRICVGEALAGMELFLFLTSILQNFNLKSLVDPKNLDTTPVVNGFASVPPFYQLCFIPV
How it was run: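 Luminescence, after 20 min with luciferin detection reagent, reflected CYP2C9 turnover during a 1 h NADPH-driven reaction at 37C. Enzyme-substrate mix contained 0.4% bovine serum albumin and was preincubated with compound 10 min at room temperature.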

[4] = Primary qHTS for inhibitors of nuclear receptor binding SET domain protein 2 (NSD2) in an isogenic RCH-ACV NSD2 p.E1099K mutant (9B) (AID 1645876); note: nearly all actives have a fitted effect of over 70% in size; note: potency is the fitted concentration of half-maximal effect
[5] = target: Cytochrome P450 3A4 (Homo sapiens) (UniProt P08684); assay: Cytochrome P450 family 3 subfamily A member 4 (CYP3A4) small molecule antagonists: luciferase qHTS assay (AID 1645841; active = well fitted curve in the direction sought with a large enough effect in the repeat runs; an effect the other way counts as inactive or inconclusive; note: nearly all actives have a fitted effect of over 45% in size)
Cytochrome P450 3A4 (Homo sapiens), sequence (P08684 whole entry, looked up): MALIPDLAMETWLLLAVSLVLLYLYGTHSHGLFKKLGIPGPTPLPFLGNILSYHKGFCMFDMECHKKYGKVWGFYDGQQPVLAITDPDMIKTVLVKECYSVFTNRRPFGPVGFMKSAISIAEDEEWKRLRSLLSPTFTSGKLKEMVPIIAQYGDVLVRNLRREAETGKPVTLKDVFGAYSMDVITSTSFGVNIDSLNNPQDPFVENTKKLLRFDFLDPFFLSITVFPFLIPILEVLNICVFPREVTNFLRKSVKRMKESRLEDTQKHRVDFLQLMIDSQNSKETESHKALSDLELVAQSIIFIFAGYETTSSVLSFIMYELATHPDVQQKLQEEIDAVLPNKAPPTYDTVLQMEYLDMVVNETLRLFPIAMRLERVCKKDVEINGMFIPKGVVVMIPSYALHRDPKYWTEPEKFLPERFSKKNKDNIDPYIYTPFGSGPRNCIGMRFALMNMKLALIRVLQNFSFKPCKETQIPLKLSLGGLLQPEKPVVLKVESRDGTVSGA
How it was run: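 Luminescent CYP3A4 activity readout: compounds plus enzyme-substrate mix 10 min at room temperature, reaction started with NADPH regenerating system for 1 h, stopped with detection reagent, read after 20 min. Ketoconazole served as control.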

Papain (Carica papaya) = Papain (Carica papaya) (UniProt P00784); assay: Primary qHTS assay for inhibitors of the protease papain (AID 1645873);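 note: papain turnover of Z-FR-AMC read as the AMC fluorescence gain over 10 min; series mostly up to about 50 µM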
Papain (Carica papaya), sequence (P00784 whole entry, looked up): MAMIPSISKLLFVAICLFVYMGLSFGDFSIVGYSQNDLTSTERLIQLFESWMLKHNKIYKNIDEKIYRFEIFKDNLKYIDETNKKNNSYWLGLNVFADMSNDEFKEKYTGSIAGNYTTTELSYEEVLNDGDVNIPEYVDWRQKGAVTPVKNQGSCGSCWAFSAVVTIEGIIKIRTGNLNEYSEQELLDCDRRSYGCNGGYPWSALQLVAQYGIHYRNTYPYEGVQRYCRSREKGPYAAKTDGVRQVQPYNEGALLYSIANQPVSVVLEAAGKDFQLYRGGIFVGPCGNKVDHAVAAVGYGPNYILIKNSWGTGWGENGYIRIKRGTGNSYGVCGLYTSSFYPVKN

[6] = target: Cytochrome P450 2D6 (Homo sapiens) (UniProt P10635); assay: Cytochrome P450 family 2 subfamily D member 6 (CYP2D6) small molecule antagonists: luciferase biochemical (cell-free) qHTS assay (AID 1645840; active = well fitted curve in the direction sought with a large enough effect in the repeat runs; an effect the other way counts as inactive or inconclusive; note: nearly all actives have a fitted effect of over 55% in size; note: potency is the fitted concentration of half-maximal effect)
Cytochrome P450 2D6 (Homo sapiens), sequence (P10635 whole entry, looked up): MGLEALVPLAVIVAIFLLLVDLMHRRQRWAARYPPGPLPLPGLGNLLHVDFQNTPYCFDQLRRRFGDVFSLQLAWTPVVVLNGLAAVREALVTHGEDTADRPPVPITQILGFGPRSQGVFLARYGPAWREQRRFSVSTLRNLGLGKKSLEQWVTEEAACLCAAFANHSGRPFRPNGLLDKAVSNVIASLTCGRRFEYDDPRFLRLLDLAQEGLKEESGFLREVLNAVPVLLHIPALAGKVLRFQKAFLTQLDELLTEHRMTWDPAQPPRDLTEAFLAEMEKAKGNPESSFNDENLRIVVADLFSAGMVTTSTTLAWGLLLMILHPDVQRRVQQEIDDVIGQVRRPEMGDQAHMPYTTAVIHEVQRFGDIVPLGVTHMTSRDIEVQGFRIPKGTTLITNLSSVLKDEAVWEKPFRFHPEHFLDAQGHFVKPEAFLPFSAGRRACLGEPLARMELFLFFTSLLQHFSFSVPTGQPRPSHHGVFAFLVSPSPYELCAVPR
How it was run: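 P450-Glo luminescent screen: recombinant CYP2D6 enzyme–proluciferin substrate mix preincubated with compound 10 min at room temperature, then NADPH regeneration added for 1 h at room temperature. Detection reagent added for 20 min; luciferin light read as relative luminescence units.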

| Structure (SMILES) | Potency [1] | Potency [2] | Potency [3] | Potency [4] | Potency [5] | outcome (Papain (Carica papaya)) | Potency [6] |
| --- | --- | --- | --- | --- | --- | --- | --- |
| CC(=O)O[C@]1(C(C)=O)CC[C@H]2[C@@H]3C=C(Cl)C4=CC(=O)CC[C@]4(C)[C@H]3CC[C@@]21C | inactive | inactive | 8.71 µM (active) |  |  |  |  |
| CCCCCCCCCCCCSCCOCCO | inactive | inactive | 12.3 µM (active) | inactive |  |  |  |
| C#C[C@]1(O)CC[C@H]2[C@@H]3CCC4=CC(=O)CC[C@@H]4[C@H]3CC[C@@]21CC | inactive | inactive | 12.3 µM (active) | inactive |  |  |  |
| NC(N)=NN=C(/C=C/c1ccc([N+](=O)[O-])o1)/C=C/c1ccc([N+](=O)[O-])o1 | inactive | 1 µM (active) | 15.5 µM (active) | 0.668 µM (active) |  |  |  |
| C=C1c2cccc(O)c2C(O)=C2C(=O)[C@]3(O)C(O)=C(C(N)=O)C(=O)[C@@H](N(C)C)[C@@H]3[C@@H](O)[C@H]12 | inactive | inactive | inactive | inactive | inactive |  |  |
| CC(=O)O[C@H]1C[C@@H]2CC[C@@H]3[C@H](CC[C@@]4(C)[C@H]3C[C@H]([N+]3(C)CCCCC3)[C@@H]4OC(C)=O)[C@@]2(C)C[C@@H]1N1CCCCC1 | inactive | inactive | inactive | inactive |  |  |  |
| c1ccc(-c2nc[nH]c2-c2ccccc2)cc1 | inactive | inactive | inactive |  |  |  |  |
| CCCCC(CC)COC(=O)c1ccc(N(C)C)cc1 (stereo unspecified) | inactive | inactive | 13.8 µM (active) and 13.5 µM (active) | inactive |  |  |  |
| COc1cc(C)nc(-n2nc(C)cc2OC)n1 | inactive | inactive | inactive | inactive |  |  |  |
| FC1(F)C(F)(F)C(F)(F)C2(F)C(F)(F)C(F)(F)C(F)(F)C(F)(F)C2(F)C1(F)F (stereo unspecified) | inactive | inactive | inactive | inactive |  |  |  |
| CN(C)CCN1C(=O)c2ccccc2N(C)c2ccccc21 | inactive | inactive | inactive | inactive |  |  |  |
| Cc1ccc(-c2ncc(Cl)cc2-c2ccc(S(C)(=O)=O)cc2)cn1 | inactive | inactive | inactive | inactive |  |  |  |
| COc1cc(C(=S)N2CCOCC2)ccc1O | inactive | inactive | inactive |  |  |  |  |
| Cc1cc2c(OCC(CNC(C)(C)C)OC(=O)c3ccccc3)cccc2[nH]1 (stereo unspecified) | inactive | inactive | 3.47 µM (active) | inactive |  |  |  |
| CN(C)CCOC(=O)C(c1ccccc1)C1(O)CCCC1 (stereo unspecified) | inactive | inactive | inactive | inactive |  |  |  |
| C[N+]1(CC2COC(c3ccccc3)(C3CCCCC3)O2)CCCCC1 (stereo unspecified) | inactive | inactive | inactive | 21.1 µM (active) |  |  |  |
| Nc1nc(N)c(-c2ccccc2)s1 | inactive | inactive | inactive | inactive |  |  |  |
| C[C@@H](O)[C@H]1C(=O)N2C(C(=O)O)=C(S[C@@H]3CN[C@H](CNS(N)(=O)=O)C3)[C@H](C)[C@H]12 | inactive | inactive | 11 µM (active) | inactive |  |  |  |
| O=C(Oc1cccc2cccnc12)c1ccccc1 | inactive | inactive | inactive | inactive |  |  |  |
| CC(C)(C)NC[C@H](O)COc1nsnc1N1CCOCC1 | inactive | inactive | inactive | inactive |  | inactive |  |
| CN(C)CCC[C@@]1(c2ccc(F)cc2)OCc2cc(C#N)ccc21 | inactive | inactive | inactive | inactive |  |  |  |
| Cc1c[nH]c2ccccc12 | inactive | inactive | inactive | inactive |  |  |  |
| CCN(CC)CCNC(=O)c1cc(Br)c(N)cc1OC | inactive | inactive | inactive | inactive |  |  |  |
| OC[C@H]1O[C@@H]2O[C@H]3[C@H](O)[C@@H](O)[C@@H](O[C@H]4[C@H](O)[C@@H](O)[C@@H](O[C@H]5[C@H](O)[C@@H](O)[C@@H](O[C@H]6[C@H](O)[C@@H](O)[C@@H](O[C@H]7[C@H](O)[C@@H](O)[C@@H](O[C@H]8[C@H](O)[C@@H](O)[C@@H](O[C@H]1[C@H](O)[C@H]2O)O[C@@H]8CO)O[C@@H]7CO)O[C@@H]6CO)O[C@@H]5CO)O[C@@H]4CO)O[C@@H]3CO | inactive | inactive | inactive | inactive |  |  |  |
| CC1(C)OC[C@@H]2O[C@@]3(C(=O)O)OC(C)(C)O[C@H]3[C@@H]2O1 |  |  |  |  | inactive |  |  |
| O=C(O)C1(C(=O)O)CCC1.[NH2-].[NH2-].[Pt+2] |  |  |  |  | inactive |  |  |
| N#CCC(=O)NN |  | inactive | inactive | inactive |  |  | inactive |
| CCCCCCCCCCCCCCCC(=O)O |  | inactive | inactive | inactive |  |  |  |
| CC(=O)NO |  | inactive | inactive | inactive |  |  |  |
| CCOc1ccccc1OCCN[C@H](C)Cc1ccc(OC)c(S(N)(=O)=O)c1 |  | inactive | inactive | inactive |  |  | 15.5 µM (active) |
